Test results from PubChem BioAssay (Tox21).
Records with an inconclusive call do not appear. Calls of active or inactive are those of the source. Unless noted, calls come from the whole dose curve; as a rule, active = well fitted curve in the direction sought with a large enough effect in the repeat runs; inconclusive = weak or mixed curves; inactive = no such curve, though single readings can be large; an effect the other way counts as inactive or inconclusive.

Key:
[1] = qHTS assay for small molecule agonists of the p53 signaling pathway (AID 651631; calls by dose curve; note: nearly all actives have a fitted effect of over 15% in size)
Procedure, shortened: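 HCT-116 cells carrying a stable p53 response element–beta-lactamase reporter were plated, rested 5 h at 37 °C, then exposed to compound in DMSO for 16 h at 37 °C; reporter activity was read as FRET substrate fluorescence after 2 h at room temperature.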

[2] = qHTS assay for small molecule agonists of the p53 signaling pathway - cell viability (AID 651633; calls by dose curve; note: series mostly up to about 83 µM; nearly all actives have a fitted effect of over 30% in size)
Procedure, shortened: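 p53RE-bla cells were treated with compound for 16 hours at 37 C. Cytotoxicity was then measured as CellTiter-Glo luminescence after 30 min at room temperature.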

[3] = qHTS assay for small molecules that induce genotoxicity in human embryonic kidney cells expressing luciferase-tagged ATAD5 - cell viability (AID 651634; calls by dose curve; note: nearly all actives have a fitted effect of over 25% in size)
Procedure, shortened: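 HEK293T ATAD5-luc cells, 2,000/well; compound 15.5 hr, 37C/5% CO2; CellTiter-Fluor 30 min, 37C; fluorescence read.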

[4] = qHTS assay for small molecule disruptors of the mitochondrial membrane potential - cell viability (AID 720634; calls by dose curve;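 note: human HepG2 liver cancer cells; series mostly up to about 83 µM; nearly all actives have a fitted effect of over 20% in size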)
Procedure, shortened: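 Luminescence from CellTiter-Glo (ATP content) gave viability in HepG2 cells, read in the same wells as the MMP dye assay after 1 hr compound exposure at 37 C.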

[5] = qHTS assay for small molecule disruptors of the mitochondrial membrane potential (AID 720635)
Procedure, shortened: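 HepG2 cells exposed to compound 1 hr at 37C, then Mito-MPS dye 30 min. Ratio read of aggregate (540/590 nm) versus monomer (490/535 nm) fluorescence.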

[6] = qHTS assay to test for compound auto fluorescence at 590 nm (red) in HepG2 cells (AID 720674)
Procedure, shortened: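 Fluorescence at 590 nm emission following 540 nm excitation was recorded from HepG2 wells one hour after compound transfer, with DMSO-only wells as vehicle and Rose Bengal sodium equivalency as the scale.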

[7] = qHTS assay to test for compound auto fluorescence at 535 nm (green) in HepG2 cells (AID 720675)
[8] = qHTS assay to test for compound auto fluorescence at 460 nm (blue) in HEK293 cells (AID 720678)
Procedure, shortened: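 Blue read-out at excitation 405 nm and emission 460 nm follows overnight compound exposure of HEK293 cells at 37C in 5% CO2. Activity is given as auto fluorescence equivalency to triamterene.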

[9] = qHTS assay to test for compound auto fluorescence at 590 nm (red) in HEK293 cells (AID 720679)
Procedure, shortened: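 Red channel, Ex/Em 540/590nm; signal expressed as equivalency to Rose Bengal sodium. HEK293, 2,000 cells/well, 10% dialyzed FBS; 23 nL compound pinned after 4-5 hr attachment; overnight 37C/5% CO2 before reading.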

[10] = qHTS assay to test for compound auto fluorescence at 535 nm (green) in HEK293 cells (AID 720680)
[11] = qHTS assay to test for compound auto fluorescence at 535 nm (green) in HEK293 cell free culture (AID 720682)
Procedure, shortened: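 Read-out: 485/535 nm fluorescence intensity, calibrated against fluorescein. Medium only (DMEM + 10% FBS, no cells); test compound or DMSO vehicle added by pintool before plate reading.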

[12] = qHTS assay to test for compound auto fluorescence at 590 nm (red) in HEK293 cell free culture (AID 720683)
Procedure, shortened: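 Cell-free wells of DMEM with 10% FBS received compound, and intrinsic fluorescence was read at excitation/emission 540/590 nm. Values expressed as equivalence to Rose Bengal sodium.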

[13] = qHTS assay to test for compound auto fluorescence at 590 nm (red) in HepG2 cell free culture (AID 720684)
Procedure, shortened: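 Auto fluorescence equivalency versus Rose Bengal sodium, red channel Ex/Em 540/590 nm; compounds in cell-free MEM/10% FBS; DMSO vehicle control.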

[14] = qHTS assay to test for compound auto fluorescence at 460 nm (blue) in HepG2 cell free culture (AID 720685)
Procedure, shortened: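 Cell-free plates of MEM plus 10% FBS received 23 nL compound or DMSO vehicle; blue-channel (405/460 nm) intensity scored against triamterene as reference fluorophore.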

[15] = qHTS assay to test for compound auto fluorescence at 535 nm (green) in HepG2 cell free culture (AID 720686)
[16] = qHTS assay to test for compound auto fluorescence at 460 nm (blue) in HepG2 cells (AID 720687)
Procedure, shortened: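 HepG2 cells in MEM with 10% FBS, attached overnight at 37 C, were exposed to compound or DMSO for 1 hr at 37 C, 5% CO2. Blue fluorescence was read at 405/460 nm, with triamterene as reference fluorophore.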

[17] = molecular target: Glucocorticoid receptor (Homo sapiens) (UniProt P04150); experiment: qHTS assay to identify small molecule agonists of the glucocorticoid receptor (GR) signaling pathway (AID 720691; active = well fitted activation curve with a large enough effect in the signal ratio in the repeat runs, not every such curve was filed as active; the % refers to the signal ratio)
Chain of Glucocorticoid receptor (Homo sapiens) (P04150 whole entry, looked up): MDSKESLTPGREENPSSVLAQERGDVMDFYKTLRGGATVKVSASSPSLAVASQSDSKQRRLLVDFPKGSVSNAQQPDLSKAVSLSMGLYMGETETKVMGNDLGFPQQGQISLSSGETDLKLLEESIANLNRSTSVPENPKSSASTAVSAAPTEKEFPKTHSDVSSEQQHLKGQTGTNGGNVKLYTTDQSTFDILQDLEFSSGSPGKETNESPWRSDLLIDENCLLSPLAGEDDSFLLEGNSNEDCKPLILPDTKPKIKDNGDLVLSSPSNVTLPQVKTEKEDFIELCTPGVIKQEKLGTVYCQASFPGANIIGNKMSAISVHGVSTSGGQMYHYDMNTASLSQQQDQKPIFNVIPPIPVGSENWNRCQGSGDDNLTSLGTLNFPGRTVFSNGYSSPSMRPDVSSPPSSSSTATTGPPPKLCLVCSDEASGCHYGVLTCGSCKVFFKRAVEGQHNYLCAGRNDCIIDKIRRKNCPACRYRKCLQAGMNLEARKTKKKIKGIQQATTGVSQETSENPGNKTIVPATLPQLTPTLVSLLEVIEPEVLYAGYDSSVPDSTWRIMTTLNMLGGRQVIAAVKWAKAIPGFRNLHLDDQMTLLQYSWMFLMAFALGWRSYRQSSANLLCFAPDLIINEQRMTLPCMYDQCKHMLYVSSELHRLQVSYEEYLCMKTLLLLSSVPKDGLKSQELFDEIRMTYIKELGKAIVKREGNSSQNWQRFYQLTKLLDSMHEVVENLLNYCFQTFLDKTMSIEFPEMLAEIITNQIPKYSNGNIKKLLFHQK
Procedure, shortened: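 HeLa GR-bla reporter line; cells pre-incubated 4 h, compound in DMSO 18 h at 37 C; LiveBLAzer B/G FRET substrate 2 h RT; fluorescence intensity read-out.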

[18] = molecular target: Glucocorticoid receptor (Homo sapiens) (UniProt P04150); experiment: qHTS assay to identify small molecule antagonists of the glucocorticoid receptor (GR) signaling pathway (AID 720692; active = well fitted inhibition curve with a large enough effect in the signal ratio in the repeat runs, not every such curve was filed as active; the % refers to the signal ratio)
Procedure, shortened: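 Read-out: beta-lactamase FRET substrate fluorescence, 2 h at room temperature, in HeLa cells stably carrying a GRE-driven bla reporter. Compounds were co-incubated with 5 nM dexamethasone agonist (final) for 18 h at 37 C.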

[19] = qHTS assay for small molecules that induce genotoxicity in human embryonic kidney cells expressing luciferase-tagged ATAD5 (AID 651632); note: nearly all actives have a fitted effect of over 15% in size
Procedure, shortened: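 Luminescence read-out: after 16 hr compound exposure at 37C, ATAD5-luciferase HEK293T cells received Amplite, 30 min RT, then CCD imaging. A rise in signal marks genotoxic stress.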

[20] = qHTS assay to test for compound auto fluorescence at 460 nm (blue) in HEK293 cell free culture (AID 720681)
Procedure, shortened: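 Compounds were added to cell-free DMEM with 10% FBS and fluorescence read directly. The blue channel used 405 nm excitation and 460 nm emission, with triamterene as the reference fluorophore.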

Measured: Potency

CN[C@@H](C)[C@H](O)c1ccccc1
not listed: [19] | [20]
inactive: all other assays above

CC(Cc1ccccc1)NCc1ccccc1Cl (stereo not drawn)
not listed: [2] | [5]
inactive: all other assays above

C1CS1
not listed: [5] | [17] | [18] | [19]
inactive: all other assays above

CCCCC#N
not listed: [2] | [15] | [17] | [18] | [19] | [20]
inactive: all other assays above

Nc1cccc2ccccc12
not listed: [3] | [5] | [8] | [17] | [18] | [19]
inactive: all other assays above

Cc1nnc(-c2ccccc2)c(=O)n1N
not listed: [8] | [19]
inactive: all other assays above

CC(C)CCON=O
not listed: [19]
inactive: all other assays above

CCCCOC(=O)CCC(=O)OCCCC
not listed: [8] | [17] | [18] | [19]
inactive: all other assays above
